Experimental data from PubChem BioAssay AID687014 (The Scripps Research Institute Molecular Screening Center, 2013).
The whole screen tested about 370,000 compounds, of which about 6,800 (1.8%) were called active.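 Rule for the calls: active = activation above a cutoff set at the mean of all screened compounds plus 3 SD (cut at about 10% in these data); inactive = the rest.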 The list comes from a sample in which actives are over-represented; it also holds similar structures and randomly drawn compounds.

tested on: Nuclear hormone receptor DAF-12 (Heterodera glycines), GAL4 fusion; assay: hgDAF-12 GAL4 fusion reporter activation – cell-based, luminescence, HEK293, UAS-luciferase, primary screen (AID 687014); settings: HEK293 GAL4-hgDAF12 UAS-luciferase reporter, agonist luminescence; at 6.8 µM; active compounds read high; normalized to butyrate control;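 note: 0% = DMSO wells and 100% = sodium butyrate wells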

Row | SMILES | activation
1 | C=CCN(C)CC#Cc1ccccc1 | -1.36% (inactive)
2 | Cc1cccc(N2C(=O)SC(SC(=Nc3ccccc3)Nc3ccccc3)C2=O)c1 (centres undefined) | 12.4% (active)
3 | O=C1[C@@H](c2ccccc2)[C@@H](c2ccccc2)N1c1ccccc1 | -0.47% (inactive)
4 | Cn1ncc(Br)c1C(=O)NC1CCCC1 | 2.19% (inactive)
5 | O=C(Nc1ccc2ccccc2c1[N+](=O)[O-])c1ccccc1 | 15.2% (active)
6 | CCOC(=O)[C@]12CCCCC/C=C\1N(Cc1ccc(OC)cc1)C(=O)[C@H]2CC(=O)NCc1ccc(C)o1 | -1.27% (inactive)
7 | CCOc1ccc(NC(=O)N(CCC(C)C)C(C)c2ccco2)cc1 (centres undefined) | -1.26% (inactive)
8 | COc1ccc(C(=O)Nc2nncs2)c(OC)c1 | 10.4% (active)
9 | COc1ccc(C(=O)COC(=O)C(O)c2ccccc2)c(OC)c1 (centres undefined) | 10.7% (active)
10 | Cc1cc(NC(=O)Nc2ccccc2[N+](=O)[O-])no1 | 4.97% (inactive)
11 | O=C(Nc1cccc(C(=O)O)c1)/C(=C\c1ccccc1)NC(=O)c1ccc(Br)o1 | 1.1% (inactive)
12 | COC(=O)Nc1nc2ccc(C(=O)C3CC3)cc2[nH]1 | 6.35% (inactive)
13 | CC(C)C(=O)Nc1cccc(NC(=O)c2ccc([N+](=O)[O-])cc2Cl)c1 | -0.06% (inactive)
14 | CCn1c(C)nc2cc(C(=O)NNS(=O)(=O)c3ccc(C)cc3C)ccc21 | -0.8% (inactive)
15 | COc1cc(/C=C/C(=O)OCC(=O)NCCCc2ccccc2)ccc1O | -1.55% (inactive)
16 | COc1ccc(CN2C[C@H]3CON(C)[C@H]3C[C@H]2c2ccc(-c3cccc(F)c3)cc2)cc1 | -1.7% (inactive)
17 | CC(C)Cn1c(N2CCN(C(=O)/C=C/c3ccccc3)CC2)nc2ccccc21 | -3.13% (inactive)
18 | O=C(NC(=S)NC1CCS(=O)(=O)C1)c1cccc([N+](=O)[O-])c1 (centres undefined) | 3.84% (inactive)
19 | Cc1ccccc1CC1(CO)CCCN(C(=O)c2cc(-c3ccccc3)no2)C1 (centres undefined) | -2.47% (inactive)
20 | C=CCn1cc(C(=O)NCc2ccc(Cl)cc2)c(=O)c2cc(S(=O)(=O)N(CC)CC)ccc21 | 0.3% (inactive)
21 | Cc1cc(NC(=O)CSCC(=O)NC(C)c2ccccc2)no1 (centres undefined) | 2.82% (inactive)
22 | CCOC(=O)N1CCN(C(=O)C[C@@H]2C(=O)N(CCc3ccc(Cl)cc3)C3=CCCC[C@]32C(=O)OCC)CC1 | -0.14% (inactive)
23 | O=C(CSc1nc2ccccc2n1Cc1ccccc1Cl)N/N=C\c1c[nH]c2ccccc12 | 0.95% (inactive)
24 | CC(C)(C)c1ccc(CSc2nnc(-c3cccs3)o2)cc1 | 5.74% (inactive)

Row | SMILES | activation
25 | C=CCN1[C@H](CC(C)C)COc2cccc(N3CCCC3)c2S1(=O)=O | 1.57% (inactive)
26 | O=C(NCCc1ccco1)c1ccc(OCc2cn3ccccc3n2)cc1 | 5.95% (inactive)
27 | N/C(=N\OC(=O)CCC1CCCCC1)c1ccccn1 | 14.7% (active)
28 | Clc1ccc(-n2c(COc3ccccc3)nnc2SCc2nc3ccccc3[nH]2)cc1 | 0.78% (inactive)
29 | O=C(O)C1CC=CCC1C(=O)NCCc1ccccc1 (centres undefined) | -1.34% (inactive)
30 | CN1CCCCC(NC(=O)C(C)(C)C)C1=O (centres undefined) | -0.75% (inactive)
31 | CC(=O)Nc1ccc(C(=O)CSc2nc3ccc(C)cc3[nH]2)cc1 | 8.98% (inactive)
32 | O=C(Nc1cc(F)cc(F)c1)OC1CCC12CCC(c1ccccc1)CC2 (centres undefined) | 2.34% (inactive)
33 | O=C(O)c1c(NC(=O)N2CCCC2)sc2c1CCCC2 | 0.58% (inactive)
34 | CC(=O)NC(c1cccc(F)c1)c1nc(-c2cccc(F)c2)cs1 (centres undefined) | 1.2% (inactive)
35 | Brc1ccc(-c2noc(-c3ccccc3)n2)o1 | 15.9% (active)
36 | O=C1CC[C@@H](COc2ccc3[nH]cc(-c4ccccc4)c3c2-c2ccccc2)N1 | -0.08% (inactive)
37 | O=[N+]([O-])c1cc(S(=O)(=O)N2CCCC2)ccc1NN=C1CCCC1 | 15.3% (active)
38 | CC(C)C[C@H](NC(=O)CC1CCCC1)C(=O)N1CCC[C@H]1C(=O)NCc1ccccc1 | -4.65% (inactive)
39 | CCOC(=O)c1nnn(CC(=O)Nc2cccc(F)c2)c1C(=O)OCC | -0.57% (inactive)
40 | CC1(C(=O)Nc2cccc(Oc3ccccc3)c2)CCN1Cc1ccccc1Cl (centres undefined) | -0.38% (inactive)
41 | CS(=O)(=O)N(CC(=O)NC1CCCC1)Cc1ccc(F)cc1 | -0.56% (inactive)
42 | CCC(=O)NC(=Nc1nc2ccccc2s1)NC(=O)CC | 12.5% (active)
43 | Clc1cccc(Cc2c(-c3cccc(Cl)c3)nc3ccc(Cl)cn23)c1 | 6.04% (inactive)
44 | Cc1ccc2[nH]c(=O)c(CN(CC3COCCO3)C(=O)Nc3ccccc3C)cc2c1 (centres undefined) | -1.5% (inactive)
45 | COc1cc(C(=O)Nn2c(O)c(C3=c4ccccc4=NC3=O)sc2=S)ccc1O | 5.04% (inactive)
46 | COC(=O)[C@]12C[C@H](CC(=O)N3CCN(C(=O)C4CC4)CC3)C(=O)N(CCC3=CCCCC3)C1=C[C@H](C(C)C)O[C@@H]2C1CC1 | 1.54% (inactive)
47 | CCCOc1ccc(C(=O)NCCc2ccccc2)cc1 | 18.9% (active)
48 | Nc1nc2cc(Cl)ccc2n1N | 0.42% (inactive)

Row | SMILES | activation
49 | COC(=O)c1ccc(NC(=S)Nc2cccc(C)n2)cc1 | 1.63% (inactive)
50 | CC(=NNC(=S)N1CCCCCC1)c1ccccn1 | 2.43% (inactive)
51 | Cc1ccc2nc(-c3ccc(CN4CCC(n5cc(-c6ccccc6)[nH]c5=O)CC4)cc3)c(-c3ccccc3)nc2c1 | 0.94% (inactive)
52 | Brc1ccccc1C1N=C(c2ccccc2)NO1 (centres undefined) | 20.2% (active)
53 | CN(CC(=O)Nc1ccc(Cl)cc1)C(=O)c1ccc(COc2ccccc2)cc1 | 0.13% (inactive)
54 | O=C(Nc1cccc(Cl)c1)c1cncn1-c1ccc(F)cc1 | 1.29% (inactive)
55 | Nc1ncnc2c1ncn2C1OC(CO)CC1O (centres undefined) | -1.31% (inactive)
56 | O=C(Nc1ccc(S(=O)(=O)N2CCCC2)cc1Cl)C1=COCCO1 | -1.4% (inactive)
57 | CCC(NC(=O)C1C2C=CC3(CN(Cc4ccccc4)C(=O)C13)O2)c1ccccc1 (centres undefined) | -3.86% (inactive)
58 | Cc1ccc(NC(=O)c2oc3ccccc3c2C)c([N+](=O)[O-])c1 | 0.32% (inactive)
59 | CC(=O)c1ccc(NC(=O)CSC(=S)N2CCCC2)cc1 | 7.4% (inactive)
60 | O=C(Nc1ccccn1)C1CCN(S(=O)(=O)c2ccc3c(c2)OCCO3)CC1 | 5.62% (inactive)
61 | c1cnc(N2CCN(c3ccc4ccccc4n3)CC2)nc1 | 13.8% (active)
62 | CC1CCN(c2ccc(C(=O)O)cc2NS(=O)(=O)c2ccc(Br)s2)CC1 | -3.43% (inactive)
63 | O=C1NC[C@@H](Cc2ccc(O)cc2)N(CCc2cccc(F)c2)C1=O | 18.6% (active)
64 | Cc1noc(C)c1CCC(=O)N1CCCC(CO)(Cc2ccccc2)C1 (centres undefined) | 9.68% (inactive)
65 | O=[N+]([O-])c1ccc2c(c1)Nc1nc3ccccc3nc1N2 | 27.2% (active)
66 | Cc1csc(NC(=O)Nc2ccccc2[N+](=O)[O-])n1 | 25.4% (active)
67 | Cc1sc2nc(SCC(=O)c3ccc(O)c(O)c3)n(Cc3ccco3)c(=O)c2c1C | -0.58% (inactive)
68 | Cc1ccn(CC(=O)N2N=C(C(F)F)CC2(O)C(F)F)n1 (centres undefined) | 1.75% (inactive)
69 | O=C(OCCN1CCOCC1)C1(c2ccccc2)CCCCC1 | -2.44% (inactive)
70 | COc1cccc(CC(=O)N2CCN(C(=O)C(=O)c3cccc(C(F)(F)F)c3)CC2)c1 | -0.52% (inactive)
71 | O=C(Nc1nnc(SCc2c(Cl)cccc2Cl)s1)C1CCCO1 (centres undefined) | 3.2% (inactive)
72 | Fc1cccc(Cl)c1CSc1ccc(-c2ccco2)nn1 | 10.6% (active)

Row | SMILES | activation
73 | COc1ccc(-c2cc3ncccc3cn2)cc1 | 14.3% (active)
74 | COc1ccc(C(=O)O/N=C(\N)c2ccccn2)cc1[N+](=O)[O-] | 17.4% (active)
75 | CCSc1ccccc1C(=O)NCc1ccc(OC)cc1 | -1.12% (inactive)
76 | O=C(NCCc1ccccc1)c1ccc(NC2=NC3CS(=O)(=O)CC3S2)cc1 (centres undefined) | -1.54% (inactive)
77 | CCOC(=O)c1cc(C(C)C)sc1NC(=O)COC(=O)c1nccnc1N | 0.71% (inactive)
78 | O=C(O)C1C2C=CC(O2)C1C(=O)Nc1ccccn1 (centres undefined) | 0.96% (inactive)
79 | COC1=C[C@H](C(=O)NCCNC(C)=O)[C@H](C)[C@@H](c2ccccc2)CC1=O | -1.27% (inactive)
80 | CCN(C(=O)CSc1ncnc2c1cnn2-c1ccccc1)C1CCS(=O)(=O)C1 (centres undefined) | 1.12% (inactive)
81 | C=CCN1C(=O)N(Cc2ccccc2)c2ccccc2S1(=O)=O | -2.37% (inactive)
82 | O=C(COC(=O)c1ccco1)NCc1ccc(Cl)cc1 | 10.8% (active)
83 | COc1cc(N/C=C2\CC(=O)NC(C)=C2C#N)cc(OC)c1OC | -2.99% (inactive)
84 | COc1ccc(OCc2cc(C(=O)N3CCCC3)no2)c2ccccc12 | 7.54% (inactive)
85 | O=C(NN=Cc1ccco1)C(=O)Nc1ccc(Cl)c([N+](=O)[O-])c1 | -2.99% (inactive)
86 | COC(=O)N1Cc2ccnnc2CC1c1ccccc1Br (centres undefined) | 0.66% (inactive)
87 | CCOC(=O)N1CCN(c2cc(C)c([N+](=O)[O-])cc2F)CC1 | 4.66% (inactive)
88 | COc1cccc(N2CCN(CC(=O)N(C)Cc3ccc(F)cc3)CC2)c1 | 2.78% (inactive)
89 | COCCNC(=O)c1ccc2nc(Cc3ccc(OC)c(OC)c3)oc2c1 | 4.83% (inactive)
90 | C[C@H]1CCC/C=C/C(=O)c2c(O)cc(O)cc2CC(=O)O1 | -13.8% (inactive)
91 | C/C(=N\NC(=O)c1ccccc1F)c1ccccn1 | 10.8% (active)
92 | Cc1ccc(-c2nc3ccccc3[nH]2)cc1N | 12.8% (active)
93 | O=C(NCc1cccc(CNC(=O)Nc2cccc(O)c2)c1)Nc1cccc(O)c1 | -0.42% (inactive)
94 | C/C(=N\NC(=S)NC1CCCCC1)c1ccc(C)o1 | 3.96% (inactive)
